Consider four molecules from ChEMBL document CHEMBL1961873, “Compounds: GSK PKIS; Assays: Nanosyn kinase panel” (2012).

Structures are written as SMILES.

Assay [1] addresses T1, 3-phosphoinositide-dependent protein kinase 1 (Homo sapiens) (UniProt O15530).
T1 sequence (whole entry): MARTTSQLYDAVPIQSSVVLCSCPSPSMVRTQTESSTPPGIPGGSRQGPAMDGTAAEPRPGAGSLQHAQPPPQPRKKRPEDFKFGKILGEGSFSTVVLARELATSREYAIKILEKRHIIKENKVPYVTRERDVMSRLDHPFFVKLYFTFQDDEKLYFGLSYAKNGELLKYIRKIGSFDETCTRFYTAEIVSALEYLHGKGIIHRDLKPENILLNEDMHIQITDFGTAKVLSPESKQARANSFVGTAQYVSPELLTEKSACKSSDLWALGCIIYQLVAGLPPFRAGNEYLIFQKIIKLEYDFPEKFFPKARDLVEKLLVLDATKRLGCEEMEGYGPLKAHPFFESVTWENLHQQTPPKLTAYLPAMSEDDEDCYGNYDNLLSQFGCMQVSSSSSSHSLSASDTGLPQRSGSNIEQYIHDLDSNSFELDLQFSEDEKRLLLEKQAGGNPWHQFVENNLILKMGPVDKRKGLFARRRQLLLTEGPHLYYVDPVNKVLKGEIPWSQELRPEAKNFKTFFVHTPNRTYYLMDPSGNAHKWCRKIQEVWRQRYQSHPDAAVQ
Conditions: at 0.1 µM.

Assay [2] concerns the target cAMP-dependent protein kinase catalytic subunit alpha (Homo sapiens) (UniProt P17612). Conditions: at 0.1 µM.
Assay [3] has the same target. Conditions: at 1 µM.
Assay [4] concerns the target Protein kinase C alpha type (Homo sapiens) (UniProt P17252). Conditions: at 0.1 µM.
For assay [5] the target is unchanged. Conditions: at 1 µM.
Assay [6] has as its target Protein kinase C beta type (Homo sapiens) (UniProt P05771). The settings on record: at 0.1 µM.
Assay [7] has the same target. The settings on record: at 1 µM.
The target in assay [8] is Protein kinase C eta type (Homo sapiens) (UniProt P24723). Conditions: at 0.1 µM.
Sequence of Protein kinase C eta type (Homo sapiens) (P24723 whole entry): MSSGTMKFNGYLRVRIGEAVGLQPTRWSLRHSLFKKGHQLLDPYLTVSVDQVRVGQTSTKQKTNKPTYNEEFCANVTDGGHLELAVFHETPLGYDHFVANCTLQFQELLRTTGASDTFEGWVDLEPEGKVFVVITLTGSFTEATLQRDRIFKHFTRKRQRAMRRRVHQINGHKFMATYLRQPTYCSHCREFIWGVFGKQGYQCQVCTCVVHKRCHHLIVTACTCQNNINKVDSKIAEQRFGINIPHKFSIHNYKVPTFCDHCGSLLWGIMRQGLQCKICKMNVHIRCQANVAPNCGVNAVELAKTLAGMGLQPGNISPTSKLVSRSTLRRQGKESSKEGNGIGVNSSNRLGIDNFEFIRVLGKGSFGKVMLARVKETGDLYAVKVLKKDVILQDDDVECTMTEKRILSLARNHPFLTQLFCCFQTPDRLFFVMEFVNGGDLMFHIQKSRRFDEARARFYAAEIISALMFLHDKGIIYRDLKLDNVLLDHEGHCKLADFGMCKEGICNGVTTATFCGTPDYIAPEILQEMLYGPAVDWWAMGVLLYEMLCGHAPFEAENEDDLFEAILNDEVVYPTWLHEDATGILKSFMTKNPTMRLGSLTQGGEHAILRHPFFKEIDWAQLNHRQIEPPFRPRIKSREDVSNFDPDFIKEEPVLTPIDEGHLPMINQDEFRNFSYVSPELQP
For assay [9] the target is unchanged. The settings on record: at 1 µM.
Assay [10] has as its target Protein kinase C gamma type (Homo sapiens) (UniProt P05129). The settings on record: at 0.1 µM.
The target is the same in assay [11]. The settings on record: at 1 µM.
In assay [12] the target is T2, Protein kinase C iota type (Homo sapiens) (UniProt P41743).
T2 sequence (whole entry): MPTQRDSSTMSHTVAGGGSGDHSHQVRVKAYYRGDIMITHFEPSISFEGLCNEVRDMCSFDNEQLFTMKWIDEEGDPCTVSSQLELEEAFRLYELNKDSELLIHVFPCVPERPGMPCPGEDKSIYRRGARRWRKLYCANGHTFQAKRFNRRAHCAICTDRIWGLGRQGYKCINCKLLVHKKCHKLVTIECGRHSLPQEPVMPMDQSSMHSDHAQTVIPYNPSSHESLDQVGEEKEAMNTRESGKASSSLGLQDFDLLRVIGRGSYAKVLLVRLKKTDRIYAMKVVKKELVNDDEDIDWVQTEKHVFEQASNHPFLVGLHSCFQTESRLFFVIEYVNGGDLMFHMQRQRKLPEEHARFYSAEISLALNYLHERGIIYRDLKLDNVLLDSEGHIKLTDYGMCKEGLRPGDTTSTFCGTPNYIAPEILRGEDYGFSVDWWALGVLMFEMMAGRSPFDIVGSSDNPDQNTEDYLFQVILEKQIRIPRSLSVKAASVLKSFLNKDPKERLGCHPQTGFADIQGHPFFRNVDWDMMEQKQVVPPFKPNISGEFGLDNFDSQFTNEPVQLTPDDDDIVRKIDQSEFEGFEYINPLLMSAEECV
Conditions: at 0.1 µM.

The target of assay [13] is T2, Protein kinase C iota type (Homo sapiens). Conditions: at 1 µM.
For assay [14], the target named is Protein kinase C theta type (Homo sapiens) (UniProt Q04759). Conditions: at 0.1 µM.
Sequence of Protein kinase C theta type (Homo sapiens) (Q04759 whole entry, looked up): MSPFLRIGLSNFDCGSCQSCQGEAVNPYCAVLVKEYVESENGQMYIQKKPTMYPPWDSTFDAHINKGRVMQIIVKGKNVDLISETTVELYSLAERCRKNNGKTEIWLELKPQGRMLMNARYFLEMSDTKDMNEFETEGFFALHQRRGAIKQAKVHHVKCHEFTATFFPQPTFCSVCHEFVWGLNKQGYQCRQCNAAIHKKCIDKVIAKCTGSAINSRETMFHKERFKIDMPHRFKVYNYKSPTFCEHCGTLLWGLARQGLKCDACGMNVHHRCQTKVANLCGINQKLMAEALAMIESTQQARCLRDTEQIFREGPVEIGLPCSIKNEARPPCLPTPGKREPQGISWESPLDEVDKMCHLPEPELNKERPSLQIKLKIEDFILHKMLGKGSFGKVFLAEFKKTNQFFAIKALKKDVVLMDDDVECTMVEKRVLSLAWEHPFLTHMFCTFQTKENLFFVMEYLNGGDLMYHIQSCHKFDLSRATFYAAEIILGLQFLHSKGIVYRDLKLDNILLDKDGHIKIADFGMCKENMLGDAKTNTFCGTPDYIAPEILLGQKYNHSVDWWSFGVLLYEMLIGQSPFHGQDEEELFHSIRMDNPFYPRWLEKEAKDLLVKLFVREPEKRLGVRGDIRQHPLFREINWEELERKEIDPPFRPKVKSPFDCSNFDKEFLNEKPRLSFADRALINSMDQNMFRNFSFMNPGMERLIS
Assay [15] shares this target. The settings on record: at 1 µM.
Assay [16] addresses Protein kinase C beta type (Homo sapiens) (UniProt P05771). Conditions: at 0.1 µM. This is another data set of the same source.
Assay [17] shares this target. Conditions: at 1 µM. This is another data set of the same source.
The target in assay [18] is T3, Serine/threonine-protein kinase D1 (Homo sapiens) (UniProt Q15139).
T3 sequence (whole entry): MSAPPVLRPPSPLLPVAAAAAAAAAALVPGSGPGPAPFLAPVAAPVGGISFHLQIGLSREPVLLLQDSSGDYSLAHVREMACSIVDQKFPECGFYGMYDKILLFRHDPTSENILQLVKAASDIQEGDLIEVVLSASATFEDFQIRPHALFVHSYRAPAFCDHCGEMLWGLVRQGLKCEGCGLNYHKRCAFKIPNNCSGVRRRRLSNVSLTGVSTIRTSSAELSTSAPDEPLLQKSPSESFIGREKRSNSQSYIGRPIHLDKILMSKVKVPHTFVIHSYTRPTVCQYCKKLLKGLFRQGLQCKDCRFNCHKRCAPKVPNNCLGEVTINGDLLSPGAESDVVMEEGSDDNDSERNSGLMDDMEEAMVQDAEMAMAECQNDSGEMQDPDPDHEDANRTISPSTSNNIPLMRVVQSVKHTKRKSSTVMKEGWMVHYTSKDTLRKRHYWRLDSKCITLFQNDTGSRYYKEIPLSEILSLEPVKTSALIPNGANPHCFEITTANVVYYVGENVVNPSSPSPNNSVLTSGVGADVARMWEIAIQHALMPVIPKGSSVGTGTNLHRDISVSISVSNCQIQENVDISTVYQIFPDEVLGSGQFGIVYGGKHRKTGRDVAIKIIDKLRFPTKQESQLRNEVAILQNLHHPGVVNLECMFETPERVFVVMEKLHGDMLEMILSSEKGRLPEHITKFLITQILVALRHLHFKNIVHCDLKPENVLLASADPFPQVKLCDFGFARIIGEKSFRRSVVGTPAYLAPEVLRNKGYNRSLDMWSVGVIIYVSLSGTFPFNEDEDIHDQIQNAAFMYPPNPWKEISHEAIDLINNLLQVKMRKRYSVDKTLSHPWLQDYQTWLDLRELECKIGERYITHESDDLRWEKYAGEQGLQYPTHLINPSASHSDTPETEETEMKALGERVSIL
Conditions: at 0.1 µM.

Assay [19] concerns the target T3, Serine/threonine-protein kinase D1 (Homo sapiens). Conditions: at 1 µM.
Assay [20] concerns the target T4, Serine/threonine-protein kinase D2 (Homo sapiens) (UniProt Q9BZL6).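 Further: reported percent inhibition values are means, part of the GSK PKIS kinase panel screen.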
T4 sequence (whole entry): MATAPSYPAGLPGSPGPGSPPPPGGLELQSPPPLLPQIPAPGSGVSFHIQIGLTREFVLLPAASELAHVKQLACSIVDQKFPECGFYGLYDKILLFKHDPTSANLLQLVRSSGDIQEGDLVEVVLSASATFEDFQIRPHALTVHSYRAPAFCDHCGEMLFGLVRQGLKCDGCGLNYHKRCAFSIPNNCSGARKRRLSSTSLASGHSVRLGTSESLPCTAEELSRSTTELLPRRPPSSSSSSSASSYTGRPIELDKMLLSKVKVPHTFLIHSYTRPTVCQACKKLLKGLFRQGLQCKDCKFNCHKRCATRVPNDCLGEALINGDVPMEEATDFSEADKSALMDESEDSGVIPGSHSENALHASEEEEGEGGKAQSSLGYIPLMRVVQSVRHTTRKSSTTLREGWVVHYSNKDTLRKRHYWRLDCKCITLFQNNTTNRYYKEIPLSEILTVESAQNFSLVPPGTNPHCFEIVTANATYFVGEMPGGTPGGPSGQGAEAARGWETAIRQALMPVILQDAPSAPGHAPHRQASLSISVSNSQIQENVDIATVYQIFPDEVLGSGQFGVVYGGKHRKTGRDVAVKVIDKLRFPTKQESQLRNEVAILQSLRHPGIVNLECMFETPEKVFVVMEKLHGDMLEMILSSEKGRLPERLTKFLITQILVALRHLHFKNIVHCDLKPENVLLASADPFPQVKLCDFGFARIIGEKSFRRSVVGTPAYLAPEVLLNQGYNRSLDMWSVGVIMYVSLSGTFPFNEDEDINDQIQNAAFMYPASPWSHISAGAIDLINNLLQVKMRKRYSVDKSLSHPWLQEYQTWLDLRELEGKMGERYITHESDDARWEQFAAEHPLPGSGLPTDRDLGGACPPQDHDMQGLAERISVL
The settings on record: at 0.1 µM.

Sequence of Protein kinase C beta type (Homo sapiens) (P05771 2-671 limits assumed): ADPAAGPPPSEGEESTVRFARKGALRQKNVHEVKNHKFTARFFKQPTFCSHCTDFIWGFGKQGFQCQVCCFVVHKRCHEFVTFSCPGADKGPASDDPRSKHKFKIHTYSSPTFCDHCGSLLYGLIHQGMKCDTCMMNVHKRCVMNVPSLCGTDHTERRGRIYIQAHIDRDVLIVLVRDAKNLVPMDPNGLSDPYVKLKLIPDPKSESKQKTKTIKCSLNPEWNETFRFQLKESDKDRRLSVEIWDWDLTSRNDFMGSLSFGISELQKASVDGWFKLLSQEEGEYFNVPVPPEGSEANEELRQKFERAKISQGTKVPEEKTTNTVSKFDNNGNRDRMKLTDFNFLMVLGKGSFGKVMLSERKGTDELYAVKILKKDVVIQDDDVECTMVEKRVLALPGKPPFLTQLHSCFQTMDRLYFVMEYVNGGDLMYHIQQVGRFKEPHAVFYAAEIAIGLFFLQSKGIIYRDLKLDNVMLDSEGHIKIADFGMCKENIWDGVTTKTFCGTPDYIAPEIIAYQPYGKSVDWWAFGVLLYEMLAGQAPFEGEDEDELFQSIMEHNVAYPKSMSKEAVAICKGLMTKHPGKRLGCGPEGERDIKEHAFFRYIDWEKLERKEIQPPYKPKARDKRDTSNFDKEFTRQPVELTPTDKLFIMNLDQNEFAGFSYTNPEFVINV

One may read the inhibition as the relative decrease from the control value, in per cent. Take `CNC(=O)c1sc(-n2cnc3cc(OC)c(OC)cc32)cc1OCc1ccccc1C(F)(F)F`: the inhibition in assay [1] amounted to 1.81%; in [2], 2.01%; in assay [3], 2.29%; in assay [4] it was 0.09%; in [5], 0.93%; in [6] it was 1.29%. For the same molecule, the inhibition is -0.63% in [7]; 3.69% in [8]; 1.55% in assay [9]; 5.06% in assay [10]; -2.1% in [11]; 1.37% in [12]. Besides, the inhibition is 0.74% in assay [13]; 2.36% in assay [14]; 0.67% in assay [15]; 1.04% in assay [16]; 1.38% in assay [17]; 3.83% in assay [18]. The inhibition in assay [19] stood at 4.48%; in assay [20] it was 4%.
Consider `CS(=O)(=O)Nc1ccc(-c2cc(-c3ccccc3)cc(C(N)=O)c2N)cc1`, for which the inhibition in assay [1] is -0.56%; in [2], 0.69%; in assay [3], -0.07%; in assay [4], 0.46%; in assay [5], 1.59%; in assay [6], -0.05%. The inhibition is -0.92% in [7]; 1.6% in assay [8]; 1.53% in assay [9]; 1.15% in [10]; 1.39% in assay [11]; 1.17% in assay [12]. Besides, the inhibition in [13] is 1.73%; in assay [14] it was 0.69%; in [15], 0.71%; in assay [16], 0.99%; in [17] it was 1.98%; in assay [18], 1.67%. Moreover, the inhibition in assay [19] came out at 1.98%; in [20], 0.22%.
With `CN(C)CCNC(=O)Nc1ccc(N(C)c2ccnc(Nc3ccc(CS(C)(=O)=O)cc3)n2)cc1`, the inhibition in assay [1] was 2.36%; in [2], 2.31%; in assay [3] it was 5.69%; in assay [4], 1.06%; in assay [5], 1.51%; in assay [6], -0.61%. Besides, the inhibition in [7] was 0.12%; in [8], 5.94%; in [9] it was -2.33%; in assay [10], 2.25%; in assay [11] it was 3.46%; in [12], 1.77%. The inhibition came to 4.15% in assay [13]; 2.29% in [14]; 2.96% in assay [15]; 0.79% in [16]; 0.59% in assay [17]; 3.85% in assay [18]. The inhibition in assay [19] was 7.28%; in assay [20] it was 3.75%.
With `OCCCNc1nccc(-c2c(-c3ccc(F)cc3)nn3cc(C(F)(F)F)ccc23)n1`, the inhibition in assay [1] was 2.27%; in [2] it was 5.3%; in assay [3], 1.41%; in [4], 0.43%; in [5], 2.81%; in [6], 3.23%. In addition, the inhibition turned out to be 5.54% in assay [7]; 3.94% in assay [8]; 0.31% in assay [9]; 2.28% in [10]; 1.12% in assay [11]; 0.77% in assay [12]. Moreover, the inhibition came to 4.1% in [13]; 0.12% in assay [14]; 0.91% in assay [15]; 1.5% in [16]; 7.52% in assay [17]; 1.85% in assay [18]. In addition, the inhibition in [19] is 14.1%; in assay [20], 2.01%.
